TDP1 block: inhibitors of human tyrosyl-DNA phosphodiesterase TDP1; Q9NUW8; recombinant TDP1, AlphaScreen DNA substrate cleavage; Potency, µM (top dose mostly 130 µM), without a hit: top-dose activity change, negative = inhibition, most hits filed as inhibitors; 350,000 tested, 0.28% active; note: nearly all actives have a fitted effect of over 40% in size
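AlphaScreen read-out: signal falls as enzyme removes the 3' tyrosine-FITC from a 5'-biotinylated DNA oligo (15 nM, 5 min, RT). Enzyme was E. coli-made recombinant Tdp1 at 1 nM, exposed to compound for 15 min beforehand; beads 10 ug/ml, 10 min.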
RORg inh: inhibitors of mouse ROR gamma transcriptional activity; Drosophila S2 Gal4-RORgamma UAS-luciferase reporter, 20 h; P51450; 310,000 tested, 5.4% active; Potency, µM (doses to about 53.6 µM), for inactives: at the highest dose activity change, negative = inhibition, hits mostly inhibitors; note: nearly all actives have a fitted effect of over 60% in size
Target sequence (P51450 whole entry, looked up, the tested form may be a part): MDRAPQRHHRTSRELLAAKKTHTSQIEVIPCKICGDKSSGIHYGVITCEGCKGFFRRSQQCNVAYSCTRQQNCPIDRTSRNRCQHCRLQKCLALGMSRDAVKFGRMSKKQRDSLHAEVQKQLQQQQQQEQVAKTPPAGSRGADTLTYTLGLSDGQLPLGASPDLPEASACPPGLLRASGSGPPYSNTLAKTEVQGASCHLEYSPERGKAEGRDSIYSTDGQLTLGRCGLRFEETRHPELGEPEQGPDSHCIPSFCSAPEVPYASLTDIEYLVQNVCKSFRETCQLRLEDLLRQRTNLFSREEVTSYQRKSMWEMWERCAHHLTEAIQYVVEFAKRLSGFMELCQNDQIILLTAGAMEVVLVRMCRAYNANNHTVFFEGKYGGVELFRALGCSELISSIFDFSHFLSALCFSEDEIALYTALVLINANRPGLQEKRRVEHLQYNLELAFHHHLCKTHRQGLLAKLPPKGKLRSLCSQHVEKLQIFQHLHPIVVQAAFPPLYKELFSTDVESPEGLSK
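Drosophila S2 cells stably expressing Gal4-DBD/mouse RORγ fusion under metallothionein promoter plus UAS-luciferase; compound 1 h, then 700 uM CuSO4 induction for 20 h at ambient temperature; inhibition read as reduced luminescence.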
VP16 counter: Gal4-VP16 reporter inhibition counter-screen. Potency, µM (top dose mostly 53.6 µM), for the others: at the highest dose activity, negative = inhibition, hits mostly inhibitors. Drosophila S2 Gal4-VP16 UAS-luciferase, luminescence, 20 h. 310,000 tested, 3.5% active;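 note: Gal4-VP16 expression switched on by copper sulfate through the metallothionein promoter; nearly all actives have a fitted effect of over 50% in size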
DT40 TDP1 CPT: growth inhibition of DT40 Tdp1-/-;hTDP1 cells with camptothecin (screen for TDP1 inhibitors); chicken DT40 Tdp1-/-;hTDP1 cells + 20 nM CPT, ATP luminescence, 48 h; Potency, µM (titrated, usually from 46.2 µM), for inactives: at the highest dose activity change, negative = growth inhibition, usual class: inhibitors; 420,000 tested, 12% active; AID 686979; note: nearly all actives have a fitted effect of over 55% in size
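Chicken DT40 Tdp1-/- cells stably complemented with human TDP1 were seeded at 400 cells/well in medium containing 20 nM camptothecin, exposed to pin-transferred compounds, and grown at 37 °C for at least 48 hr. Viability was read as ATP luminescence.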
TDP1 cell noCPT: qHTS for Inhibitors of human tyrosyl-DNA phosphodiesterase 1 (TDP1): qHTS in cells in absence of CPT. DT40 Tdp1-/- hTDP1 cells, no CPT, ATP luminescence, 48 h. Potency, µM (doses to about 46.2 µM), inactives show top-dose activity change, negative = growth inhibition, usual class: inhibitors. 420,000 tested, 15% active; note: nearly all actives have a fitted effect of over 55% in size
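Cells were dispensed at 400 per well, compounds added by pin tool, plates incubated ≥48 hr at 37 °C, then CellTiter-Glo added for 30 min at room temperature before luminescence reading. Line: DT40 Tdp1-/- complemented with hTDP1; camptothecin omitted.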
* marks the source's active call; other numbers are inactive results; ? = inconclusive; / = not tested or not shown; [ ] = remark or other dose. This is a sample that favours compounds with a hit; in the whole collection about 19% have one here. Calls come from the whole dose curve; as a rule, active = well fitted curve in the direction sought with a large enough effect; inconclusive = small, poorly fitted or top-dose-only effect, or another doubt; inactive = no such curve, though single readings can be large; an effect the other way counts as inactive or inconclusive. % is set by controls: 0 for no effect and ±100 for the full control effect; potency is the fitted concentration of half-maximal effect.

SMILES	TDP1 block	RORg inh	VP16 counter	DT40 TDP1 CPT	TDP1 cell noCPT
O=C(Nc1ccc(/C=C/c2nc3ccccc3o2)cc1)c1c(F)cccc1F	4%	-12%	?	?	?
O=C1/C(=C\c2ccc(O)c(O)c2)Oc2cc(O)ccc21	17%	-23%	?	/	/
COc1cc2c(cc1OC)C(c1ccc(-c3ccc(Cl)c(Cl)c3)o1)=NCC2	8%	13µM*	?	4.1µM*	1.8µM*
COc1cc(NC(=O)c2cc(-c3ccc(C)cc3)on2)cc(OC)c1OC	/	-4%	-5%	-14%	?
COc1ccc(Cl)cc1NC(=O)C1CCCN(c2cc(C)nc3ncnn23)C1 (stereo not given)	7%	18%	-6%	?	?
CCCS(=O)(=O)N1CCCC(C(=O)NCc2ccc(C)cc2)C1 (stereo not given)	1%	-4%	-1%	4%	-24%
Cc1cc(NCCCn2ccnc2)n2ncc(-c3ccccc3)c2n1	7%	4.5µM*	7.9µM*	?	0%
COc1ccc(C(=O)Nc2ccccc2C(=O)NC2CC2)c(OC)c1OC	/	/	/	-1%	?
CCN(CC)C(c1ccc(F)cc1)c1nnnn1C1CCCCC1 (stereo not given)	2%	-24%	-1%	-8%	-4%
COCc1nc2ccccc2n1Cc1cccc(C)c1	5%	13µM*	2%	?	?
CC(C)C(=O)NCCc1nc2ccccc2n1CCOc1ccccc1	7%	18%	8%	-28%	?
CCc1nnc(N/N=C/c2c(C)[nH]c3ccccc23)n1N	3%	?	-7%[10 µM]	-14%	-7%
CC1=C(C(=O)NC2CCCc3c2cnn3-c2cc(F)cc(F)c2)OCCO1 (stereo not given)	5%	-42%	1%	-12%	?
CCC(=O)Nc1ccccc1N1CCN(c2ccc(F)cc2)CC1	/	14%	-7%	21µM*	?
S=C(NCCc1ccccn1)NC1CC2CCC1C2 (stereo not given)	/	6.3µM*	?	27%	-11%
COc1cc([N+](=O)[O-])ccc1NC(=O)CC1SC(=Nc2ccc(F)cc2)N(CCC2=CCCCC2)C1=O (stereo not given)	5%	?	?	16µM*	15µM*
CCOc1ccc(CCNC(=O)c2cccc(S(=O)(=O)N3CCOCC3)c2)cc1OCC	6%[0.505 µM]	/	/	-23%	-26%
COc1ccc(CC(=O)Nc2cccc(-c3ccc4nncn4n3)c2)cc1OC	0%	41%	-1%	?	15µM*
COCCCNC(=S)N1CCN(c2ccc([N+](=O)[O-])cc2)CC1	3%	?	-10%	16µM*	8.2µM*
CCN(c1ccccc1)S(=O)(=O)c1ccc(C(=O)N2CCN(c3ccccc3F)CC2)cc1	/	/	/	?	21µM*
CCc1cc2c(=O)c(-c3nc4ccccc4n3C)c(C)oc2c(CN2CCN(CCO)CC2)c1O	5%	-7%	2%	16µM*	?
Cc1c(Cl)cccc1NC(c1ccc(F)cc1)c1nnc(-c2ccccc2)o1 (stereo not given)	5%	/	/	?	23µM*
CCOC(=O)c1ccc(NC(=O)N2CCN(c3ccccc3OC)CC2)cc1	-1%	3%	-8%	?	?
O=C(NCCc1ccccc1)c1ccc(CSc2nc3ccncc3n2Cc2ccccc2F)cc1	8%	/	/	15µM*	?
COc1ccc(NC(=O)c2ccc3c(=O)n4nc(Nc5cc(C)ccc5C)sc4nc3c2)cc1	3%	/	/	6.5µM*	5.8µM*
COc1cc2c(cc1OC)CN(C(=O)CN1CCN(S(=O)(=O)c3ccc(C)c(C)c3)CC1)CC2	4%	-4%	-1%	23µM*	13µM*

Compound activity from PubChem.
